Common to all, as to assay: log2 fold change, soluble protein after heating vs DMSO (PISA); higher = thermal stabilisation; K562 lysate, 10 uM; active = over 0.2 and 3.5 SD of the protein, either way, in both replicates (recomputed)
Compound in one assay: C#Cc1cccc(Nc2ncnc3cc(OCCOC)c(OCCOC)cc23)c1 [erlotinib]
In short, it runs like this: (§1)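 Dounce homogenisation of K562 pellets in PBS pH 7.4 with 1 mM MgCl2 produced a crude extract, used at 1 mg/mL protein. Exposure to 10 μM compound lasted 30 min, and aliquots were then heated for 3 min across 48°C-58°C, pooled and brought to 0.5% NP-40 at 4°C. The supernatant after 21,000xg for 90 min was quantified by TMTpro 16plex LC-MS/MS with channel sums equalised. Duplicate values are given as log-two fold change in thermal stability relative to solvent controls.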

Compound in assay [1]: C1=CC(=CC=C1C2=NC3=C(N2)C=C(C=C3)C(=O)N)OC4=CC=C(C=C4)Cl
In short, it runs like this: as §1

Compound in assay [2]: C1=CC=C(C=C1)C2=NC(=C(N2)C3=CC=NC=C3)C4=CC(=C(C=C4)Cl)O
In short, it runs like this:
as §1

Compound in another assay: C1COCCN1CCN2C3=CC=CC=C3N=C2NC(=O)C4=CC(=CC=C4)[N+](=O)[O-] [IRAK-1-4 Inhibitor I]
In short, it runs like this:
as §1

Compound in assay [3]: C/C(=N\NC(=O)C1=CC(=CC=C1)S(=O)(=O)N2CCOCC2)/C3=C(C=CC(=C3)Cl)O
In short, it runs like this: as §1

Compound in assay [4]: C1=CC2=C(C=CC(=C2)/C=C\3/C(=O)NC(=NCC4=CC=CS4)S3)N=C1
In short, it runs like this: as §1

Compound in assay [5]: C1=CC2=NC=CN=C2C=C1/C=C/3\C(=O)NC(=O)S3
In short, it runs like this:
as §1

Compound in assay [6]: C1=CC=C2C(=C1)C3=NNC4=CC=CC(=C43)C2=O
In short, it runs like this:
as §1

Compound in assay [7]: C1CCN(C1)C(=O)NC2=CC=CC(=C2)NC3=NC=C(C(=N3)NCCC4=CN=CN4)Br
In short, it runs like this: as §1

Compound in assay [8]: C1CN(CCC1(CC2=CC=C(C=C2)Cl)N)C3=NC=NC4=C3C=CN4
In short, it runs like this:
as §1

Of roughly 8,800 targets only a part is listed; those with a hit were picked by preference. About 0.5% of all pairs of compound and target were hits.

UniProt Q9Y303, sequence (Q9Y303 whole entry, looked up): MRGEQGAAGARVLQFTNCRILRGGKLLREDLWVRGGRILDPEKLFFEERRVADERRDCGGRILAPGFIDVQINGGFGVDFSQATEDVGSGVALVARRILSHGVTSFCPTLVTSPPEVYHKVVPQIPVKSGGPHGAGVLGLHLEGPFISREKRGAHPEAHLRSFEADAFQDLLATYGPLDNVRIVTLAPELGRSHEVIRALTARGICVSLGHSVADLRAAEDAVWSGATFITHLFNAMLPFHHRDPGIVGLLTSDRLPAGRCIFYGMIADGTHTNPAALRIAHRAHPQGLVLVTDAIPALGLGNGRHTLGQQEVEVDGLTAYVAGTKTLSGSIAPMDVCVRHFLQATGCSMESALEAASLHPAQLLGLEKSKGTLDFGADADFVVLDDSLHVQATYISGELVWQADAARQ
UniProt Q7L211, sequence (Q7L211 whole entry, looked up): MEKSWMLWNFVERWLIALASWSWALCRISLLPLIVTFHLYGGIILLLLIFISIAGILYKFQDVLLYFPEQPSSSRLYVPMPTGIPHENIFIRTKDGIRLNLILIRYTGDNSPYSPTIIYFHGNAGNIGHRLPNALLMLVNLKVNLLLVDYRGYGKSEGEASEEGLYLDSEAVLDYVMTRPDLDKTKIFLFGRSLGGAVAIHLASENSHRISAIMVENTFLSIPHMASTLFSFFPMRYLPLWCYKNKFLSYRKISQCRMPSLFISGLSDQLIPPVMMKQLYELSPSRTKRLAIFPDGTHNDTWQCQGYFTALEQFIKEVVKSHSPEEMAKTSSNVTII
UniProt O14617, sequence (O14617 whole entry, looked up): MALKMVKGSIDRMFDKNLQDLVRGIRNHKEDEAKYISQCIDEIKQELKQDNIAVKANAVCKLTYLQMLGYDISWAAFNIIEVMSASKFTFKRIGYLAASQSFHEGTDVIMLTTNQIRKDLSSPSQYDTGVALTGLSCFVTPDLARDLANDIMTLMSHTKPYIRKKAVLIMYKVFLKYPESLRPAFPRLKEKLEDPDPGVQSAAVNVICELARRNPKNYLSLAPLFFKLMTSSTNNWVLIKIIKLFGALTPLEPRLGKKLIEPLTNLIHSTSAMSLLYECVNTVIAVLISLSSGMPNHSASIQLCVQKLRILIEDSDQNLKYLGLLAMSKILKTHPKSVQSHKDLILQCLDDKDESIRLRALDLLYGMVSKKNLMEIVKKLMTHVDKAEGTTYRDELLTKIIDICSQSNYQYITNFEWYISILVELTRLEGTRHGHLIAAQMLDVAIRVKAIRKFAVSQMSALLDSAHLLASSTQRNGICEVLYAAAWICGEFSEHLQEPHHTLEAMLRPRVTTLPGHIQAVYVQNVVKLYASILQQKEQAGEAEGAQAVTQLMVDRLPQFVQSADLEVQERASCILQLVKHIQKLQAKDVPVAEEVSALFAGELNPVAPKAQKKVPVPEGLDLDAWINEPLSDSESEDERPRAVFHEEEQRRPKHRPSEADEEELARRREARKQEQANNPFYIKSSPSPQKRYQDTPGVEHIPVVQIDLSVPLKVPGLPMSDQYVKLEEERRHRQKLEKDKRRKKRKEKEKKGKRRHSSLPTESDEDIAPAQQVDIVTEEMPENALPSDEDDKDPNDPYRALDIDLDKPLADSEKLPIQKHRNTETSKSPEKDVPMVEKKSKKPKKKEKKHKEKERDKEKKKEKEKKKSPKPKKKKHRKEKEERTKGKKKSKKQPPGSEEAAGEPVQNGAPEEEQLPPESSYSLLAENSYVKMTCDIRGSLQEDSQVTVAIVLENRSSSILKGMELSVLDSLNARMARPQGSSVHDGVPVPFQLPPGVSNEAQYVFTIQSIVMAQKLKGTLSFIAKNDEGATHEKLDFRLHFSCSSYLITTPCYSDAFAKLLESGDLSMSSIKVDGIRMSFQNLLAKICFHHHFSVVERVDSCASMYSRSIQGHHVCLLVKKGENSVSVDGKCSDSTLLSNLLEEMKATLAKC
UniProt P30838, sequence (P30838 whole entry, looked up): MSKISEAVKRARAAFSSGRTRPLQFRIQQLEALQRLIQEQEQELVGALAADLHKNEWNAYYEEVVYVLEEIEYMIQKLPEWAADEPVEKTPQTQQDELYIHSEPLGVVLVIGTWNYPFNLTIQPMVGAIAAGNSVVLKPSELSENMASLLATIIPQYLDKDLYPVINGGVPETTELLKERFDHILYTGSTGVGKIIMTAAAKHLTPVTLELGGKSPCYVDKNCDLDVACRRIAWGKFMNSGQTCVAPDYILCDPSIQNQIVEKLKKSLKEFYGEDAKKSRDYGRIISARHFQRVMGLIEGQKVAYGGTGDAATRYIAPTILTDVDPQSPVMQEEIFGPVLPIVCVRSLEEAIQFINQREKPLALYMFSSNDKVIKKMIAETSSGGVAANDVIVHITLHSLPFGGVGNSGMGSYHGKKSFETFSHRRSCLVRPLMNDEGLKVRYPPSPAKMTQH
UniProt Q6P1M9, sequence (Q6P1M9 whole entry, looked up): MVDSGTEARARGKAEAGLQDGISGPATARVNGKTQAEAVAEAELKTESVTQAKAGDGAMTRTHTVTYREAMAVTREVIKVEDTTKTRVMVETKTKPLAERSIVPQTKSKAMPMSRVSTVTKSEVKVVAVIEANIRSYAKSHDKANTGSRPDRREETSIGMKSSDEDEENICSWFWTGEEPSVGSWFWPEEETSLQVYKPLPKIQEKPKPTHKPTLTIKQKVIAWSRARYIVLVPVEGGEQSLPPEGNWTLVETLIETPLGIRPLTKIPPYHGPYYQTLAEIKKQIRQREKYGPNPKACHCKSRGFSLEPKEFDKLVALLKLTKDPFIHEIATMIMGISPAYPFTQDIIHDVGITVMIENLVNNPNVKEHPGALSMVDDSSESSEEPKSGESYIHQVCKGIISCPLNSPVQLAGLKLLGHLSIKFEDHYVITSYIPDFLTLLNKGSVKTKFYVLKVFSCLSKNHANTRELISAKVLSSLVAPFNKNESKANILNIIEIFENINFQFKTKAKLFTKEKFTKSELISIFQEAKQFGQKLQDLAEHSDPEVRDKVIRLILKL

As to ALDH3A1 (UniProt P30838), the log2 fold change is 0.147 (inactive) in the assay with erlotinib, 0.257 (inactive) in [1], 0.147 (inactive) in [2] and 0.059 (inactive) in the assay with IRAK-1-4 Inhibitor I.
For the target ABHD13 (UniProt Q7L211), the log2 fold change is 0.015 (inactive) in assay [3]; 0.021 (inactive) in [4]; 0.011 (inactive) in assay [5]; -0.071 (inactive) in [6]; 0.176 (inactive) in assay [7]; 0.04 (inactive) in [8].
For AMDHD2 (UniProt Q9Y303), the results for the log2 fold change in assay [3], in assay [4] and in assay [6] were -0.527 (active), 0.212 (inactive) and -0.391 (inactive), respectively.
For ARMCX5 (UniProt Q6P1M9), the log2 fold change in the assay with erlotinib was -0.08 (inactive); in assay [3], 0.047 (inactive); in [1], -0.004 (inactive); in assay [4], 0.157 (inactive); in assay [5] it was 0.001 (inactive); in assay [2], 0.03 (inactive). Besides, the log2 fold change in [6] was -0.35 (active); in assay [7] it was 0.075 (inactive); in assay [8], -0.039 (inactive); with IRAK-1-4 Inhibitor I, -0.08 (inactive).
For AP3D1 isoform 2 (UniProt O14617), the log2 fold change was 0.029 (inactive) with erlotinib; -0.082 (inactive) in assay [3]; -0.15 (inactive) in assay [1]; -0.162 (inactive) in assay [4]; -0.026 (inactive) in assay [6].

Source of the values: the supplement of paper PMC10849652.
